High-throughput results deposited in PubChem by Broad Institute.
Compounds with a hit are over-represented: about 6.8% of the library has one in this group of screens.
T cruzi growth-1: inhibitors of T. cruzi proliferation | T. cruzi beta-gal in NIH3T3, GalScreen luminescence, 90 h | inhibition, % at 8.34 µM | actives 5.9% (n = 77,000) | AID 624255;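 active means mean inhibition above about 93%, with at least 55% of replicates each passing it, limit read from the data, passing the limit was not always enough; inconclusive means only one of those two conditions holds; inactive means neither condition holds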
C diff growth: C. difficile growth inhibition; Clostridium difficile clinical isolate growth, OD600, 24 h; hits give low values; growth activity, negative = inhibition, % at 16 µg/mL (by protocol); actives 0.25% (n = 86,000); AID 1259249;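 active means mean growth activity at or below -80% and every replicate also at or below -80%; inconclusive means mean at or below -80% but some replicate above -80%; inactive means mean growth activity above -80%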
Pf Dd2 growth: P. falciparum Dd2 growth inhibition | SYBR Green, 72 h; hits give low values | activity change, % at 10 µM | actives 2.3% (n = 94,000); in the data active means activity change below about -80%; inconclusive means no clear call, values can overlap the other calls
T cruzi growth-2: blocks T. cruzi growth in NIH3T3 host cells | shares compounds with T cruzi growth-1 | T. cruzi beta-gal in NIH3T3, GalScreen luminescence, 90 h | inhibition, % at 8.35 µM | actives 72% (n = 5,600) | AID 651739;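 active means mean replicate inhibition above about 95% and at least 55% of replicates individually reaching it, limit read from the data; inconclusive means only one of the two criteria is met; inactive means neither criterion is met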
T cruzi growth-3: Trypanosoma cruzi proliferation inhibition | shares compounds with T cruzi growth-1 | T. cruzi beta-gal in NIH3T3, GalScreen luminescence, 90 h | inhibition, % at 2.09 µM | actives 21% (n = 5,600);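 active means mean inhibition above about 95%, with at least 55% of replicates also reaching it, limit read from the data; inconclusive means meets just one of the two conditions; inactive means meets neither condition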
3T3 cytotox: kills mouse NIH/3T3 fibroblasts | shares compounds with T cruzi growth-1 | NIH/3T3 viability, CellTiter-Glo ATP luminescence, 90 h | cytotoxicity (signal decrease), % at 8.35 µM | actives 14% (n = 5,600);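 active means mean signal decrease across replicates above about 35% based on untreated-well scatter, with enough replicates individually passing, limit read from the data; inconclusive means no rule stated though some were filed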
3T3 cytotox 2: NIH/3T3 (mouse) viability loss; shares compounds with T cruzi growth-1; NIH/3T3 viability, CellTiter-Glo ATP luminescence, 90 h; inhibition, % at 24.9 µM; actives 56% (n = 5,600);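 active means mean loss of cell viability signal at or above a set limit, and enough replicates individually reaching it; inconclusive means meets only the mean limit or only the replicate share; inactive means meets neither condition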
Each line names hits and unclear results; the compound was inactive in the other large screens (follow-up assays come after a bar, where shown); ! = not active in a repeat.

Cc1ccc(S(=O)(=O)N[C@H]2CC[C@@H](CCNS(=O)(=O)Cc3ccccc3)O[C@H]2CO)cc1	none
C[C@@H]1CCCCO[C@H](CN(C)Cc2ccncc2)[C@H](C)CN([C@H](C)CO)C(=O)c2cc(NS(=O)(=O)c3cccs3)ccc2O1	none
CO[C@H]1CN(C)C(=O)c2ccc(NS(C)(=O)=O)cc2OC[C@H](C)N(C(=O)CN(C)C)C[C@@H]1C	none (no result: C diff growth)
CC(C)CC#Cc1ccc2c(c1)O[C@@H](CN(C)C(=O)Nc1ccccc1)[C@@H](C)CN([C@@H](C)CO)S2(=O)=O	T cruzi growth-1 127.3 | T cruzi growth-2 111.5 | T cruzi growth-3 105.2 | 3T3 cytotox inactive | 3T3 cytotox 2 103.5
CCCC#Cc1ccc2c(c1)O[C@@H](CN(C)C(=O)NCCC)[C@@H](C)CN([C@H](C)CO)S2(=O)=O	none
Cc1noc(C)c1S(=O)(=O)N(C)C[C@H]1OCCCC[C@H](C)Oc2ccc(NS(=O)(=O)c3cccs3)cc2C(=O)N([C@@H](C)CO)C[C@H]1C	none (no result: T cruzi growth-1)
CN1c2ccc(-c3ccccc3F)cc2[C@@H]2[C@@H](CCN2C(=O)c2ccccn2)[C@H]1CO	T cruzi growth-1 116.2 | T cruzi growth-2 105.7 | T cruzi growth-3 inactive | 3T3 cytotox inactive | 3T3 cytotox 2 inactive
C[C@H]1CN([C@@H](C)CO)C(=O)c2cc(/C=C/c3ccccc3)cnc2O[C@@H]1CN(C)S(=O)(=O)c1ccccc1	T cruzi growth-1 127 | T cruzi growth-2 106 | T cruzi growth-3 inactive | 3T3 cytotox inactive | 3T3 cytotox 2 inconclusive
C[C@H](CO)N1C[C@H](C)[C@H](CN(C)C(=O)C2CCCCC2)OCCCC[C@H](C)Oc2ccc(NC(=O)Nc3ccccc3)cc2C1=O	none
CN(C)CC(=O)N1CC[C@@H]2[C@H]1c1cc(-c3ccccc3F)ccc1N(C)[C@@H]2CO	T cruzi growth-1 112.8 | T cruzi growth-2 101.6 | T cruzi growth-3 inactive | 3T3 cytotox inactive | 3T3 cytotox 2 24.4
C[C@@H]1CCCCO[C@@H](CN(C)S(=O)(=O)c2ccc(F)cc2)[C@H](C)CN([C@@H](C)CO)C(=O)c2cc(NS(=O)(=O)c3ccc(Cl)cc3)ccc2O1	T cruzi growth-1 103 | T cruzi growth-2 95 | T cruzi growth-3 inactive | 3T3 cytotox inactive | 3T3 cytotox 2 34
COc1cccc(-c2ccc([C@H]3[C@@H](CO)N4CCCCN(Cc5cncnc5)C[C@H]34)cc2)c1	T cruzi growth-1 99.5 | T cruzi growth-2 108.0 | T cruzi growth-3 inactive | 3T3 cytotox inactive | 3T3 cytotox 2 45.4
OC[C@@H]1[C@@H](c2ccc(/C=C/c3ccccc3)cc2)[C@H]2CN(Cc3cccnc3)CCCCN12	none
COc1ccc(NC(=O)Nc2ccc3c(c2)C(=O)N([C@@H](C)CO)C[C@@H](C)[C@H](CN(C)C(=O)Nc2ccc(C(F)(F)F)cc2)OCCCC[C@H](C)O3)cc1	T cruzi growth-1 inconclusive | T cruzi growth-2 103 | T cruzi growth-3 100 | 3T3 cytotox inactive | 3T3 cytotox 2 inactive
COc1ccc(S(=O)(=O)Nc2ccc3c(c2)C(=O)N([C@@H](C)CO)C[C@H](C)[C@H](CN(C)S(=O)(=O)c2cccs2)OCCCC[C@@H](C)O3)cc1	none
O=C(C1CCCC1)N1CC[C@H]2[C@H](CO)Nc3ccc(C#Cc4ccc(F)cc4)cc3[C@H]21	none (no result: T cruzi growth-1)
O=C(C[C@H]1CC[C@H]2[C@@H](COC[C@@H](O)CN2C(=O)c2ccncc2)O1)NC1Cc2ccccc2C1	none
C[C@H](CO)N1C[C@H](C)[C@@H](CN(C)Cc2ccc(Cl)c(Cl)c2)Oc2c(NC(=O)c3nc4ccccc4s3)cccc2C1=O	T cruzi growth-1 102 | T cruzi growth-2 99 | T cruzi growth-3 inactive | 3T3 cytotox inactive | 3T3 cytotox 2 inactive
C[C@H](CO)N1C[C@H](C)[C@@H](CN(C)S(=O)(=O)c2ccccc2F)Oc2cc(C#Cc3ccccc3)ccc2S1(=O)=O	T cruzi growth-1 123 | T cruzi growth-2 107 | T cruzi growth-3 116 | 3T3 cytotox inactive | 3T3 cytotox 2 inconclusive
COc1ccc(S(=O)(=O)N(C)C[C@@H]2Oc3ccc(NS(=O)(=O)c4cccs4)cc3CC(=O)N([C@H](C)CO)C[C@H]2C)cc1	none
CCNC(=O)Nc1ccc2c(c1)C(=O)N(C)[C@@H]1CC[C@@H](CC(=O)N[C@H](C)c3ccccc3)O[C@@H]1CO2	none (no result: Pf Dd2 growth)
OC[C@H]1[C@@H](c2ccc(Br)cc2)[C@@H]2CN(Cc3ccccn3)CCCCN12	none
C[C@H](CO)N1C[C@H](C)[C@@H](CN(C)CC2CCOCC2)Oc2ncc(C#CCC3CCCC3)cc2C1=O	none
COc1cccc(NC(=O)N2[C@H](CO)[C@H](c3ccccc3)[C@H]2CNC(C)C)c1	none
COc1ccc2c3c([nH]c2c1)[C@H](CO)N(C(=O)NC1CCCC1)CC31CN(S(C)(=O)=O)C1	none (no result: T cruzi growth-1)
C[C@@H]1CCCCO[C@@H](CN(C)CC2CCCCC2)[C@H](C)CN([C@H](C)CO)C(=O)c2cc(NC(=O)NC3CCCCC3)ccc2O1	T cruzi growth-1 106 (no result: C diff growth) | T cruzi growth-2 104 | T cruzi growth-3 inactive | 3T3 cytotox inactive | 3T3 cytotox 2 107
C[C@H](CO)N1C[C@H](C)[C@H](CN(C)C(=O)C2CCCCC2)OCCCC[C@H](C)Oc2ccc(NC(=O)c3ccncc3)cc2C1=O	none
C[C@@H]1CN([C@@H](C)CO)C(=O)c2cc(NC(=O)c3ccccc3)ccc2O[C@@H](C)CCCCO[C@@H]1CN(C)CC1CCCCC1	none
COc1ccc(NC(=O)N(C)C[C@@H]2OCCCC[C@H](C)Oc3ccc(NC(=O)Nc4ccc(C(F)(F)F)cc4)cc3C(=O)N([C@H](C)CO)C[C@@H]2C)cc1	none
C[C@@H]1CCCCO[C@@H](CN(C)S(=O)(=O)c2ccc(F)cc2)[C@H](C)CN([C@@H](C)CO)C(=O)c2cc(NC(=O)Nc3ccc(F)cc3)ccc2O1	T cruzi growth-1 98.4 | T cruzi growth-2 104.9 | T cruzi growth-3 inactive | 3T3 cytotox inactive | 3T3 cytotox 2 inactive
C[C@H](CO)N1C[C@H](C)[C@H](CN(C)C(=O)c2ccccc2)Oc2ncc(Br)cc2C1=O	none (no result: T cruzi growth-1)
C[C@H](CO)N1C[C@H](C)[C@H](CN(C)S(=O)(=O)c2ccccc2)Oc2ncc(/C=C/c3ccccc3)cc2C1=O	T cruzi growth-1 113! | T cruzi growth-2 inconclusive | T cruzi growth-3 inactive | 3T3 cytotox inactive | 3T3 cytotox 2 71
CC(C)NC(=O)N(C)C[C@@H]1Oc2c(NC(=O)c3nc4ccccc4s3)cccc2C(=O)N([C@H](C)CO)C[C@@H]1C	none
C[C@H](CO)N1C[C@H](C)[C@H](CN(C)CC2CCCCC2)OCCCC[C@H](C)Oc2ccc(NC(=O)Nc3cccc4ccccc34)cc2C1=O	none
COCC(=O)Nc1ccc2c(c1)C(=O)N(C)C[C@H](OC)[C@H](C)CN(Cc1cc(F)ccc1F)[C@H](C)CO2	T cruzi growth-1 105 (no result: C diff growth) | T cruzi growth-2 inactive | T cruzi growth-3 inactive | 3T3 cytotox inactive | 3T3 cytotox 2 inconclusive
COc1ccc(S(=O)(=O)N(C)C[C@@H]2OCCCC[C@@H](C)Oc3ccc(NC(=O)c4ccccc4)cc3C(=O)N([C@H](C)CO)C[C@@H]2C)cc1	none
